Calls of active or inactive are those of the source. Unless noted, no rule for the calls is given here.
Key:
[1] = system: Wnt5a (protein binding on small-molecule microarray); assay: Wnt5a binders on small-molecule microarray, primary screen, biophysical, 635/667 nm fluorescence (AID 1142); details: 635 nm fluorescence, higher = more signal;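 also: fluorescence read at 667 nm with signal to noise per printed feature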
[2] = cell viability in Huh7 cells, primary screen, cytotoxicity control for HCV replication inhibitor project, CellTiter-Glo luminescence, basal, 48 h (AID 1143); details: Huh7 HCV replicon, higher = more signal, called active from +8 up or from −8 down;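 also: Huh7 hepatoma cells carrying a hepatitis C replication reporter with no stimulus; test concentration not given here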
[3] = P. aeruginosa biofilm formation inhibitors, primary screen, PAO1 strain, BacTiter-Glo luminescence, LB-PBS (AID 1144); details: 12 h, higher = more signal
[4] = CREB reporter modulators without forskolin, primary screen, cell-based, PC12, CRE-LacZ reporter, unstimulated (AID 1145); details: no forskolin, luminescence, 4.5 h, higher = more signal, called active from +8 up or from −8 down
[5] = CREB reporter modulators under forskolin, primary screen, cell-based, PC12, CRE-LacZ reporter, forskolin-stimulated (AID 1146); details: luminescence, 4.5 h, higher = more signal, called active from +8 up or from −8 down;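 also: PC12 cells with 6xCRE LacZ reporter stimulated by forskolin 10 µM; beta-galactosidase reporter signal reflecting CREB driven transcription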
[6] = molecular target: Streptavidin (Streptomyces avidinii) (UniProt P22629); assay: streptavidin binders on small-molecule microarray, primary screen, artefact control for SMM compound annotation, biophysical, 635/667 nm fluorescence (AID 1147); details: streptavidin binding, higher = more signal;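 also: signal reflects streptavidin binding to arrayed compounds as a control protein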
Streptavidin (Streptomyces avidinii), sequence (P22629 whole entry, looked up): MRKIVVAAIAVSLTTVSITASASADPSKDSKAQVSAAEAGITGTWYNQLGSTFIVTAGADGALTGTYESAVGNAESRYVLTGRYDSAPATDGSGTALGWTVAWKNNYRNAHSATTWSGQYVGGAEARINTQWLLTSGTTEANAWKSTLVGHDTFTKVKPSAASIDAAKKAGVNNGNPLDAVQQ

[7] = small-molecule binders of probe aInhba, primary screen, biochemical, small-molecule microarray, 635/667 nm fluorescence (AID 1148); details: higher = more signal;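 also: score merges 667nm spot fluorescence with signal-to-noise for antibody binding to printed compounds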
[8] = molecular target: Torsin-1A (Homo sapiens) (UniProt O14656); assay: torsin A binders from cell lysate, primary screen, small-molecule microarray, wild-type, 635/667 nm (AID 1149); details: COS7 hTOR1A-WT lysate, 635 nm fluorescence, higher = more signal
Torsin-1A (Homo sapiens), sequence (O14656 whole entry, looked up): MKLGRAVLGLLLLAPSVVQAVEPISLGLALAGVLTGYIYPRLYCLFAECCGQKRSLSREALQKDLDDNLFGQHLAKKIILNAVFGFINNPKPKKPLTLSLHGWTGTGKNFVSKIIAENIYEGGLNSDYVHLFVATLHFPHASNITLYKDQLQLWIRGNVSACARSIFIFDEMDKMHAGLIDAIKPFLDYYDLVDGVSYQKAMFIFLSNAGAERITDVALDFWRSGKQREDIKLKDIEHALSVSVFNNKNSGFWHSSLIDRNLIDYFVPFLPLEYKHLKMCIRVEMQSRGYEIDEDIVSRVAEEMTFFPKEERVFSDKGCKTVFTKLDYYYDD

[9] = molecular target: Torsin-1A (Homo sapiens) (UniProt O14656); assay: small-molecule binders of mutant TOR1A in lysate, primary screen, cell lysate, small-molecule microarray, COS7 lysate, 635/667 nm fluorescence (AID 1150); details: COS7 hTOR1A mutant lysate, 635 nm fluorescence, higher = more signal;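 also: score pools 667 nm emission and signal to noise measuring lysate protein binding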
[10] = system: Sonic hedgehog protein (Shh); assay: small-molecule binders of Shh protein, primary screen, biochemical, small-molecule microarray, 635/667 nm fluorescence (AID 1151); details: small-molecule microarray binding, 635 nm fluorescence; higher = more signal;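 also: Shh protein binding to compounds spotted on small-molecule microarray slides; score combines spot fluorescence intensity with signal-to-noise across triplicate slides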
[11] = E. coli DRC41 culture turbidity changes, primary screen, E. coli filamentation inducer project, strain DRC41, OD650, 48 h (AID 1152);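 also: E. coli MC1000 strain DRC41 lacking acrAB efflux pump and sulA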; details: E. coli DRC41 (acrAB sulA), higher = more signal, called active from +8 up or from −8 down
[12] = small-molecule binders of probe aLefty1, primary screen, biochemical, small-molecule microarray, 635/667 nm fluorescence (AID 1153); details: higher = more signal;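 also: score merges spot fluorescence with signal-to-noise ratio from the scanned slide images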
[13] = PSAC antagonists in infected red cells, primary screen, cell-based, P. falciparum Indochina, OD700, 1 h (AID 1154); details: P. falciparum Indochina infected RBC osmotic lysis, higher = more signal, called active from +8 up or from −8 down
[14] = PSAC antagonists in infected red cells, primary screen, cell-based, P. falciparum Indochina, OD700, 2 h (AID 1155);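 also: lysis reports solute entry through the parasite surface anion channel PSAC; channel blockers reduce lysis of infected cells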; details: P. falciparum Indochina infected erythrocytes, osmotic lysis OD700; higher = more signal, called active from +8 up or from −8 down
[15] = osmotic lysis modulators in infected erythrocytes, primary screen, PSAC antagonist project, cell-based, P. falciparum Indochina, OD700, 3 h (AID 1156); details: higher = more signal, called active from +8 up or from −8 down
[16] = PSAC antagonists in infected red cells, primary screen, cell-based, P. falciparum Indochina, OD700, 18 h (AID 1157); details: P. falciparum Indochina infected erythrocytes, osmotic lysis OD700, 18 h; higher = more signal, called active from +8 up or from −8 down
[17] = modulators of S6 phosphorylation in cells, primary screen, cell-based, A549, cytoblot, luminescence, serum-stimulated (AID 1158); details: A549 phospho-S6 cytoblot, 5 h, higher = more signal;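 also: serum-stimulated A549 lung adenocarcinoma cells; signal is phosphorylated S6 detected by cytoblot immunostaining with HRP secondary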
[18] = molecular target: NADPH oxidase 2 (Homo sapiens) (UniProt P04839); assay: NOX2-dependent H2O2 signal modulators, primary screen, NOX inhibitor project, cell-based, HEK293-NOX2, PMA-stimulated, Amplex Red fluorescence (AID 1159); details: 45 min, higher = more signal, called active from +8 up or from −8 down; also: test concentration not given here
NADPH oxidase 2 (Homo sapiens), sequence (P04839 whole entry, looked up): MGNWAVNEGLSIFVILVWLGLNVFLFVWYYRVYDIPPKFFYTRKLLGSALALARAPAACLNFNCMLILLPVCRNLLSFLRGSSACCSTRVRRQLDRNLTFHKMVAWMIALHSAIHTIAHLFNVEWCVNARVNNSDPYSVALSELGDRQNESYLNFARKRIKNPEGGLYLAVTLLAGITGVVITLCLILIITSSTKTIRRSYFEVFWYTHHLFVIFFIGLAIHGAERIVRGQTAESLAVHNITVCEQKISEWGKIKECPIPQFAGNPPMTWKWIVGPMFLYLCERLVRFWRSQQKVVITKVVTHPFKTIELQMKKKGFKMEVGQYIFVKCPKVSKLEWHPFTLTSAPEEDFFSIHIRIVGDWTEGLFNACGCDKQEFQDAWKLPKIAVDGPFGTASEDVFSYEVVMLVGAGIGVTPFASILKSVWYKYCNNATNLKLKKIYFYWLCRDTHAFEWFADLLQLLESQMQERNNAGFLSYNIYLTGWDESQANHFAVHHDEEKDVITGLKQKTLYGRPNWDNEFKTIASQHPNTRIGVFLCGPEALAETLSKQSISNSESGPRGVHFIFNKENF

[19] = molecular target: NADPH oxidase 4 (Homo sapiens) (UniProt Q9NPH5); assay: NOX4-dependent H2O2 signal modulators, primary screen, NOX inhibitor project, cell-based, HEK293-NOX4, tetracycline-induced, Amplex Red fluorescence (AID 1160); details: 45 min, higher = more signal, called active from +8 up or from −8 down
NADPH oxidase 4 (Homo sapiens), sequence (Q9NPH5 whole entry, looked up): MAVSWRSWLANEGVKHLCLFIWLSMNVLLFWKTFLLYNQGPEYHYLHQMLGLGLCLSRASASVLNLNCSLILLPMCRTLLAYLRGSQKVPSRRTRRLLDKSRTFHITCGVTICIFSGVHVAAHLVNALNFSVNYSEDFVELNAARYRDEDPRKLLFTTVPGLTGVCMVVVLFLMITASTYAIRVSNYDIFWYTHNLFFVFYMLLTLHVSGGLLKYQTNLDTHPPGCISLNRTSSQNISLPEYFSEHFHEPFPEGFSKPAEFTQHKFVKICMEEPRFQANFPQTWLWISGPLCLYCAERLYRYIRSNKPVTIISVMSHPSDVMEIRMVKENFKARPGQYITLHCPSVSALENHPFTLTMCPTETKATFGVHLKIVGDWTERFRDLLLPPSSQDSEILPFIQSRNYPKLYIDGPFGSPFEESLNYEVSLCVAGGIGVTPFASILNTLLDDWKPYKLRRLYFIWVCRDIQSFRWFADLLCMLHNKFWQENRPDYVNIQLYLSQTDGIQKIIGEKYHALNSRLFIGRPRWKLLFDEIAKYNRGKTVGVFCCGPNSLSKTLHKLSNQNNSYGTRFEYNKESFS

[20] = molecular target: NADPH oxidase 5 (Homo sapiens) (UniProt Q96PH1); assay: NOX5-dependent H2O2 signal modulators, primary screen, NOX inhibitor project, cell-based, HEK293-NOX5, Amplex Red fluorescence (AID 1161); details: HEK293-NOX5, ionomycin, 45 min, higher = more signal
NADPH oxidase 5 (Homo sapiens), sequence (Q96PH1 whole entry, looked up): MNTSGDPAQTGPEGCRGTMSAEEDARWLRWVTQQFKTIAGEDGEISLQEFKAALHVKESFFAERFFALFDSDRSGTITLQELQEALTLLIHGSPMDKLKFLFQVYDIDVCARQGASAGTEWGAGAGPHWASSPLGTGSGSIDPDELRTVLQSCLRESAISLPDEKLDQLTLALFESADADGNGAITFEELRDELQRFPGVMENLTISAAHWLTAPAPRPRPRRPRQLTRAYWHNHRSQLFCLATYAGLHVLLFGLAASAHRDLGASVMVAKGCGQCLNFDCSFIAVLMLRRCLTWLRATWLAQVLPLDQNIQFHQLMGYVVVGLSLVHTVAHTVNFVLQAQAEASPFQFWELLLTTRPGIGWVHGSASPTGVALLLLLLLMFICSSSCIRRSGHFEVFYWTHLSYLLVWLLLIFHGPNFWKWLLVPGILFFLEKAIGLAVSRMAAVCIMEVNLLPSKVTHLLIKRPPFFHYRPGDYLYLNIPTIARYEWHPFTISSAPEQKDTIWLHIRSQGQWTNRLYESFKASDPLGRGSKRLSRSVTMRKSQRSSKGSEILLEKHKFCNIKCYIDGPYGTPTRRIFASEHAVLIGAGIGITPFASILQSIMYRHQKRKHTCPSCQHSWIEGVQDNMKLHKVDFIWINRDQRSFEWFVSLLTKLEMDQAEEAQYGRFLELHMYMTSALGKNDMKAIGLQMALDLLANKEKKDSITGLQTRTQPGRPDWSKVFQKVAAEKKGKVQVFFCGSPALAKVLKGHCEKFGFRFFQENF

| Compound | composite z-score [1] | z-score [2] | z-score [3] | z-score [4] | z-score [5] | composite z-score [6] | composite z-score [7] | composite z-score [8] | composite z-score [9] | composite z-score [10] | z-score [11] | composite z-score [12] | z-score [13] | z-score [14] | z-score [15] | z-score [16] | z-score [17] | z-score [18] | z-score [19] | z-score [20] |
| --- | --- | --- | --- | --- | --- | --- | --- | --- | --- | --- | --- | --- | --- | --- | --- | --- | --- | --- | --- | --- |
| CCCN1C(=O)[C@@H]2Cc3c([nH]c4ccccc34)[C@@H](c3cccc(O)c3)N2C1=O | -0.0436 | 0.792 (inactive) | -0.23 (inactive) | -0.374 (inactive) | -0.0707 (inactive) | -0.294 | -0.024 | 0.288 | 0.193 | 0.216 | -0.524 (inactive) | 0.0742 | -0.578 (inactive) | -0.108 (inactive) | -0.539 (inactive) | -0.114 (inactive) | 0.257 | -0.904 (inactive) | -1.02 (inactive) | -0.413 |
| CN1C(=O)C2C=CC(C(O)C3CCCCC3)N(N(c3ccccc3)c3ccccc3)C2C1=O (stereo not given) | 0.0957 | 0.673 (inactive) | 0.0683 (inactive) | -0.333 (inactive) | 0.355 (inactive) | -0.0316 | 0.596 | -0.08 | 0.0415 | -0.298 | -1.11 (inactive) | 0.344 | 0.801 (inactive) | 1.09 (inactive) | 0.332 (inactive) | 0.926 (inactive) | -1.47 | -0.557 (inactive) | -0.635 (inactive) | -0.0135 |
| CC(C)C[C@H]1NC(=O)[C@H](C)NC(=O)[C@@]23C(=O)N[C@@H](Cc4ccccc4)C2[C@H](C)[C@@]2(C)O[C@H]2C3/C=C/C/C=C\CNC1=O (stereo not given in full) | -0.0392 | 0.288 (inactive) | 0.325 (inactive) | 2.03 (inactive) | -0.0505 (inactive) | -0.442 | -0.176 | -1.09 | 0.0821 | 0.366 | -1.07 (inactive) | -0.774 | 2.71 (inactive) | -0.169 (inactive) | 0.137 (inactive) | 0.11 (inactive) | 0.0246 | -0.232 (inactive) | 0.83 (inactive) | -0.234 |
| O=C1N(Cc2ccccc2)c2ccccc2[C@H]2OC(c3ccc(OCCCO)cc3)=N[C@@]12CCS(=O)(=O)c1ccccc1 | 0.889 | -4.05 (inactive) | -1.19 (inactive) | 2.96 (inactive) | -1 (inactive) | 0.211 | 0.166 | 0.795 | 0.591 | 2.09 | -0.751 (inactive) | 0.396 | 25.3 (active) | 11.8 (active) | 2.9 (inactive) | 1.85 (inactive) | -0.0791 | -0.596 (inactive) | -0.793 (inactive) | -1.21 |
| CC(C)CNC(=O)[C@@]1(C)c2ccccc2C(=O)N(Cc2ccccc2)[C@H]1c1ccc(CO)cc1 | -0.368 | 0.0572 (inactive) | 0.789 (inactive) | 0.531 (inactive) | 0.172 (inactive) | -1.18 | -0.331 | -1.5 | -0.742 | -1.02 | -0.743 (inactive) | -0.16 | 3.11 (inactive) | 0.122 (inactive) | 0.709 (inactive) | 0.0589 (inactive) | 0.11 | -0.912 (inactive) | 0.0265 (inactive) | -1.13 |
| COC(=O)[C@@]1(Cc2ccccc2)[C@H]2c3cc(C(=O)N(C)C)n(Cc4ccccn4)c3C[C@H]2CN1C(=O)c1ccccc1 | 0.283 | -1.16 (inactive) | -0.0189 (inactive) | 1.73 (inactive) | 1.42 (inactive) | 2.27 | 0.38 | -0.208 | 0.239 | -0.709 | -1.59 (inactive) | 0.378 | 1.32 (inactive) | 0.458 (inactive) | 0.365 (inactive) | 0.544 (inactive) | -0.733 | 0.048 (inactive) | -1.87 (inactive) | -2.08 |
| CN(C)CCCCCCNC(=O)[C@@H]1C[C@@H]2C(=O)NCC(=O)N2[C@@H]1c1ccc(O)cc1 | 0.781 | -0.981 (inactive) | -0.162 (inactive) | 0.147 (inactive) | 0.625 (inactive) | 0.28 | -0.102 | 0.97 | 1.32 | 1.93 | -0.407 (inactive) | 0.298 | 0.755 (inactive) | -0.296 (inactive) | 0.794 (inactive) | -0.114 (inactive) | -0.341 | -0.289 (inactive) | 0.12 (inactive) | 0.524 |
| CC(C)C(CO)N1C(=O)[C@@H]2[C@H]3C(=O)OCC=C[C@H]3OC23C=CCN(Cn2nnc4ccccc42)C(=O)[C@@H]13 (stereo not given in full) | -0.257 | 0.44 (inactive) | 0.0585 (inactive) | -0.492 (inactive) | -0.0021 (inactive) | -1.05 | -0.231 | -0.957 | -2.27 | -1 | 0.197 (inactive) | -0.228 | 0.766 (inactive) | 0.123 (inactive) | 0.393 (inactive) | 0.0882 (inactive) | 0.234 | 0.699 (inactive) | 0.247 (inactive) | 0.94 |
| O=C1C[C@@](C(=O)O)(c2ccc([N+](=O)[O-])cc2)[C@@H](c2ccc(CO)cc2)N1CC12CC3CC(CC(C3)C1)C2 | 0.319 | -5.13 (inactive) | -1.03 (inactive) | -0.322 (inactive) | 0.351 (inactive) | 0.791 | -0.0759 | 0.734 | 0.949 | 1.76 | -0.146 (inactive) | 0.0041 | 6.47 (inactive) | 0.964 (inactive) | 2.67 (inactive) | 0.279 (inactive) | 0.469 | -0.545 (inactive) | -2.72 (inactive) | -1.01 |
| CCCC[C@H]1OB(O)C[C@H]2C1=C(COc1ccccc1)Cn1c(=O)n(-c3ccccc3)c(=O)n12 | 0.0561 | -0.363 (inactive) | -0.127 (inactive) | -0.141 (inactive) | 0.402 (inactive) | 0.0395 | -0.104 | 0.418 | 0.5 | 1.64 | 0.4 (inactive) | -0.06 | 2.14 (inactive) | 0.0541 (inactive) | 0.722 (inactive) | 0.0113 (inactive) | 0.279 | -0.281 (inactive) | -0.216 (inactive) | 0.779 |
| O=[N+]([O-])c1ccc(C[n+]2ccc(-c3ccc(CO)cc3)cc2)o1 | -0.0922 | -1.13 (inactive) | -0.42 (inactive) | -0.464 (inactive) | 0.239 (inactive) | 0.85 | 0.0816 | -0.078 | 0.0063 | 1.44 | -1.32 (inactive) | -0.0764 | 1.34 (inactive) | 0.199 (inactive) | 0.495 (inactive) | -0.139 (inactive) | -0.103 | 0.0654 (inactive) | -0.765 (inactive) | -3.73 |
| CCOC(=O)C1=CC[C@@H](c2cccc(Br)c2)N(S(=O)(=O)c2ccc(C)cc2)[C@H]1c1ccc([N+](=O)[O-])cc1 | 0.559 | -2.18 (inactive) | -0.314 (inactive) | -0.63 (inactive) | 0.115 (inactive) | 1.22 | 0.157 | 0.907 | 0.469 | 0.778 | -1.22 (inactive) | 0.0509 | 1.27 (inactive) | 1.55 (inactive) | -0.0988 (inactive) | 1.29 (inactive) | -0.68 | 1.24 (inactive) | 0.77 (inactive) | 0.165 |
| COCCOC(=O)N1C(=O)[C@@]2(c3cc(C#CCNC(N)=O)ccc31)[C@H](C(N)=O)[C@H]1C(=O)O[C@H](c3ccccc3)[C@H](c3ccccc3)N1[C@@H]2c1ccc(OCCO)cc1 | 0.601 | 0.166 (inactive) | 0.404 (inactive) | 0.631 (inactive) | -0.0727 (inactive) | 0.668 | 0.0219 | 0.532 | 1.26 | 1.63 | -0.618 (inactive) | -0.41 | 6.81 (inactive) | 1.02 (inactive) | -0.0934 (inactive) | 0.237 (inactive) | -0.575 | 1.8 (inactive) | 1.04 (inactive) | 0.0625 |
| CC(=O)NCCCC[C@@H]1NC(=O)[C@H]2C[C@@H](C(=O)NCCCCCN)[C@@H](c3cccc(OCCO)c3)N2C1=O | 0.292 | -0.532 (inactive) | 0.00194 (inactive) | -0.675 (inactive) | -1.44 (inactive) | 0.688 | -0.102 | 0.455 | 0.0709 | -0.0725 | 2.39 (inactive) | 0.262 | 1.15 (inactive) | -1.08 (inactive) | 1.9 (inactive) | -1.98 (inactive) | 1.36 | 0.0821 (inactive) | 0.793 (inactive) | 0.875 |

Source: PubChem BioAssay
